Data on two molecules can be found in the supplement of paper PMC8728848.

Common to all, as to experiment: glycan array binding signal (z-score within array); higher = stronger binding
Holding throughout (details): glycan notation: IUPAC condensed, linker removed

Assay [1] deals with Fuc(a1-2)Gal(b1-4)GlcNAc(b1-3)Gal(b1-4)GlcNAc(b1-3)Gal(b1-4)GlcNAc. In short, it runs like this:
(§1)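 Glycan array data were curated from 3228 arrays in the Consortium for Functional Glycomics database and kept only where the protein sequence was available. Glycan names were converted to IUPAC-condensed notation, and columns mapping to the same glycan were averaged. The binding signal is a within-array Z-score, averaged across arrays of the same protein sequence at different concentrations or buffers and across linkers. Negative Z-scores can be read as non-binding.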

For assay [2], the target named is Fuc(a1-2)Gal(b1-4)[Fuc(a1-3)]GalNAc(b1-3)Gal(b1-4)[Fuc(a1-3)]GlcNAc. In short, it runs like this:
as §1

Assay [3] addresses Fuc(a1-2)Gal(b1-4)[Fuc(a1-3)]GalNAc(b1-3)Gal(b1-4)[Fuc(a1-3)]GlcNAc(b1-3)Gal(b1-4)[Fuc(a1-3)]GalNAc. In short, it runs like this: as §1
In assay [4] the target is Fuc(a1-2)Gal(b1-4)[Fuc(a1-3)]GlcNAc. In short, it runs like this:
as §1

The target in assay [5] is Fuc(a1-2)[Gal(a1-3)]Gal. In short, it runs like this:
as §1

Assay [6] has as its target Fuc(a1-2)[Gal(a1-3)]Gal(b1-4)[Fuc(a1-3)]GlcNAc. A digest of the protocol: as §1
The target in assay [7] is Fuc(a1-2)[GalNAc(a1-3)]Gal. In short, it runs like this:
as §1

Assay [8] deals with Fuc(a1-3)GlcNAc. In short, it runs like this: as §1
For assay [9], the target named is Fuc(a1-3)[Gal(b1-4)]GlcNAc. A digest of the protocol:
as §1

For assay [10], the target named is Gal(a1-2)Gal. A digest of the protocol:
as §1

Assay [11] has as its target Gal(b1-3)[Neu5Ac(a2-6)]GalNAc. A digest of the protocol:
as §1

Assay [12] deals with Gal(b1-3)[Neu5Ac(b2-6)]GlcNAc. A digest of the protocol:
as §1

In assay [13] the target is Gal(b1-4)GlcNAc(b1-2)Man(a1-3)[Gal(b1-4)GlcNAc(b1-2)Man(a1-6)]Man(b1-4)GlcNAc(b1-4)GlcNAc. A digest of the protocol: as §1
The target in assay [14] is Gal(b1-4)GlcNAc(b1-3)Gal(b1-4)GlcNAc(b1-3)Gal(b1-4)GlcNAc. In short, it runs like this:
as §1

Assay [15] deals with Gal(b1-4)GlcNAc(b1-3)[Gal(b1-4)GlcNAc(b1-6)]GalNAc. In short, it runs like this:
as §1

For assay [16], the target named is Gal(b1-4)GlcNAc(b1-6)[Gal(b1-3)]GalNAc. A digest of the protocol: as §1
Assay [17] concerns the target Gal6S(b1-4)Glc6S. A digest of the protocol:
as §1

For assay [18], the target named is GalNAc(b1-4)GlcNAc. A digest of the protocol:
as §1

The target of assay [19] is GlcNAc(b1-3)GalNAc. In short, it runs like this: as §1
Assay [20] concerns the target Kdn(a2-3)Gal(b1-4)GlcNAc. A digest of the protocol: as §1
For assay [21], the target named is Neu5Ac(a2-3)Gal(b1-4)[Fuc(a1-3)]GlcNAc. A digest of the protocol:
as §1

Assay [22] deals with Neu5Gc(a2-3)Gal(b1-3)GlcNAc. In short, it runs like this: as §1
Assay [23] addresses GlcNAc(b1-2)Man(a1-3)[GlcNAc(b1-4)][GlcNAc(b1-2)Man(a1-6)]Man(b1-4)GlcNAc(b1-4)[Fuc(a1-6)]GlcNAc. In short, it runs like this:
as §1

Assay [24] addresses GlcNAc(b1-2)[GlcNAc(b1-4)]Man(a1-3)[GlcNAc(b1-2)Man(a1-6)]Man(b1-4)GlcNAc(b1-4)GlcNAc. In short, it runs like this:
as §1

In assay [25] the target is GlcNAc(b1-3)Gal(b1-4)GlcNAc. A digest of the protocol: as §1
Assay [26] addresses GlcNAc(b1-3)Gal(b1-4)GlcNAc(b1-2)Man(a1-3)[GlcNAc(b1-3)Gal(b1-4)GlcNAc(b1-2)Man(a1-6)]Man(b1-4)GlcNAc(b1-4)GlcNAc. A digest of the protocol: as §1
Assay [27] has as its target GlcNAc(b1-3)Gal(b1-4)GlcNAc(b1-3)Gal(b1-4)GlcNAc(b1-3)Gal(b1-4)GlcNAc(b1-2)[GlcNAc(b1-3)Gal(b1-4)GlcNAc(b1-3)Gal(b1-4)GlcNAc(b1-3)Gal(b1-4)GlcNAc(b1-6)]Man(a1-6)[GlcNAc(b1-3)Gal(b1-4)GlcNAc(b1-3)Gal(b1-4)GlcNAc(b1-3)Gal(b1-4)GlcNAc(b1-2)Man(a1-3)]Man(b1-4)GlcNAc(b1-4)[Fuc(a1-6)]GlcNAc. In short, it runs like this:
as §1

Assay [28] concerns the target GlcNAc(b1-3)[GlcNAc(b1-4)][GlcNAc(b1-6)]GlcNAc. In short, it runs like this:
as §1

For assay [29], the target named is Man(a1-6)Man. In short, it runs like this:
as §1

Assay [30] deals with Neu5Ac(a2-3)Gal(b1-3)[Fuc(a1-4)]GlcNAc(b1-3)Gal(b1-4)[Fuc(a1-3)]GlcNAc. A digest of the protocol: as §1
For assay [31], the target named is Neu5Ac(a2-3)Gal(b1-4)GlcNAc(b1-2)Man(a1-3)[Neu5Ac(a2-3)Gal(b1-4)GlcNAc(b1-2)Man(a1-6)]Man(b1-4)GlcNAc(b1-4)GlcNAc. A digest of the protocol: as §1
The target in assay [32] is Neu5Ac(a2-3)Gal(b1-4)GlcNAc(b1-3)Gal(b1-4)GlcNAc(b1-6)[Gal(b1-3)]GalNAc. A digest of the protocol:
as §1

For assay [33], the target named is Neu5Ac(a2-3)Gal(b1-4)[Fuc(a1-3)]GlcNAc(b1-3)Gal. In short, it runs like this:
as §1

Assay [34] concerns the target Neu5Ac(a2-3)Gal(b1-4)[Fuc(a1-3)]GlcNAc(b1-3)Gal(b1-4)[Fuc(a1-3)]GlcNAc(b1-3)Gal(b1-4)[Fuc(a1-3)]GlcNAc. In short, it runs like this:
as §1

Assay [35] deals with Neu5Ac(a2-6)Gal(b1-4)GlcNAc(b1-2)Man(a1-6)Man(b1-4)GlcNAc(b1-4)GlcNAc. In short, it runs like this:
as §1

In assay [36] the target is Neu5Ac(a2-6)Gal(b1-4)GlcNAc(b1-3)[Neu5Ac(a2-6)Gal(b1-4)GlcNAc(b1-6)]GalNAc. A digest of the protocol:
as §1

In assay [37] the target is Neu5Ac(a2-8)Neu5Ac(a2-3)Gal(b1-3)GalNAc(b1-4)[Neu5Ac(a2-8)Neu5Ac(a2-3)]Gal(b1-4)Glc. A digest of the protocol:
as §1

The entries come from a sample that favours the strongest signals as a whole.

B1: NakA (Mycobacterium tuberculosum) (protein)
chain: SVVKPTKVTVFSPDGGADNPGEADLAIDGNPATSWKTDIYTDPVPFPSFKNGVGLMLQLPQATVVGTVAIDVASTGTKVEIRSASTPTPATLEDTAVLTSATALRPGHNTISVEAAAPTSNLLVWISTLGTTDGKSQADISEITIYAASD
As to B1, the “glycan array binding signal (z-score)” value in [1] came out at 2.46; in [2] it was 1.53; in assay [3] it was 2.85; in assay [4], 2.46; in assay [5], 0.037; in [6] it was 2.29. Further, the “glycan array binding signal (z-score)” value in [7] was 0.057; in [8] it was 3.17; in assay [9], -0.303; in assay [10] it was -0.019; in assay [11] it was -0.457; in [12], -0.353. The “glycan array binding signal (z-score)” value was -0.5 in [13]; -0.502 in assay [14]; -0.414 in [15]; -0.553 in assay [16]; -0.213 in assay [17]; -0.305 in assay [18]. For the same molecule, the “glycan array binding signal (z-score)” value was -0.001 in [19], -0.507 in assay [20], -0.418 in assay [21] and -0.404 in assay [22].

B2: Epa22 (Candida glabrata) (protein)
chain: MGSSHHHHHHSSGLVPRGSHMKRALSSQNPFGYPIGCSPQSTNVIPGLTMELYSYPIVSGTPPNCYDASYVDPEYPRTGYLKRKMIGKSTGVTGSLNYKFSVEKACMVKYGNLPAGYNYNEPLTVSNFTMLLYGYFKPQTSGIHTFFVNADDLLYINFGAGNAFDCCKREDSKFKLGEYVAYDIWHVDSSKNKVSLNLEKDVYYPIRMFFNNIGKDSSLDLSFSVNGAVEHITDFSGYLYSVPDQPDACPAPIGYDTTCK
With B2, the “glycan array binding signal (z-score)” value in assay [23] was -0.35; in [24], -0.368; in assay [25], -0.312; in assay [26], -0.39; in assay [27], -0.37; in assay [28] it was -0.383. For the same molecule, the “glycan array binding signal (z-score)” value in assay [29] was -0.371; in assay [30] it was -0.409; in [31], -0.356; in [32], -0.248; in assay [33] it was -0.385; in [34], -0.375. In addition, the “glycan array binding signal (z-score)” value is -0.426 in assay [35], -0.246 in assay [36] and -0.003 in assay [37].
